# RGS4 inhibitor: human RGS4 inhibition. P49798. Transcreener GDP fluorescence polarization, RGS4-accelerated GTP hydrolysis. Potency, µM (top dose mostly 114 µM), for the others: top-dose activity change, negative = inhibition, hits mostly inhibitors. 390,000 compounds, 0.039% hits. AID 504845; also: potency is read from the fitted curve at half-maximal effect; nearly all actives have a fitted effect of over 75% in size
#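 MLSMR compounds (23 nl, pin-transferred) preincubated 10 min at room temperature with a 500nM (2x) first reagent, then RGS4 at 900nM (2x) plus Transcreener GDP mix added; fluorescence polarization (620/688 nm) read before and after 90 min at 30 °C.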
# Pin1 inh: inhibitors of human Pin1. Potency, µM (titrated, usually from 115 µM), for the others: at the top dose activity, negative = inhibition, usual class: inhibitors. Pin1 FP peptide displacement, HiFluor488, 10 min. AID 504891. 390,000 compounds, 0.009% hits; active = well fitted inhibition curve with a large enough effect in the polarisation, with a control signal flat, not every such curve was filed as active; inconclusive = small, poorly fitted or top-dose-only effect, or effect the other way, or a change in a side signal; inactive = no such curve, though single readings can be large or run the other way; the % refers to the polarisation; also: potency is read from the fitted curve at half-maximal effect
# Tb PGK inh: T. brucei PGK inhibition. 380,000 compounds, 0.043% hits. PGK/GAPDH coupled, Kinase-Glo luminescence, 60 min. Potency, µM (titrated, usually from 57.5 µM), for inactives: at the highest dose activity change, negative = inhibition, usual class: inhibitors. P07378; also: potency is read from the fitted curve at half-maximal effect; nearly all actives have a fitted effect of over 60% in size
#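 Recombinant glycosomal PGK reaction used 1,3-bisphosphoglycerate generated in-well by GAPDH (100nM final) in 100mM TEA pH 7.6, 5mM MgCl2, 0.01% Tween-20. After 60 minutes at room temperature, ATP was read by Kinase-Glo Plus luminescence end-point.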
# GCN5L2 inh: blocks human GCN5L2 histone acetyltransferase; Q92830; GCN5L2 HAT assay, ThioGlo1 CoA-SH fluorescence; Potency, µM (top dose mostly 58.9 µM), inactives show top-dose activity change, negative = inhibition, hits mostly inhibitors; 390,000 compounds, 0.21% hits; AID 504327; also: potency is read from the fitted curve at half-maximal effect
#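 Fluorescence readout, Ex340nm/Em540nm: ThioGlo1 (50uM final) reacts with free CoA thiol released as 20nM GCN5L2 acetylates H3(1-25) peptide (75uM) using acetyl-CoA (70uM). Compound and enzyme sat 15 min beforehand; 20 min room-temperature reaction.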
# KCNH2 WT inh: KCNH2 (human, wildtype) channel inhibition | activity change, % at 1.84 µM | U2OS, BacMam KCNH2, thallium flux FluxOr; hits give low values | Q12809 | 340,000 compounds, 0.37% hits;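 active = maximum activity change below -70%; inconclusive = maximum activity change between -70% and -50%; inactive = maximum activity change above -50%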
# Target sequence (Q12809 whole entry, looked up): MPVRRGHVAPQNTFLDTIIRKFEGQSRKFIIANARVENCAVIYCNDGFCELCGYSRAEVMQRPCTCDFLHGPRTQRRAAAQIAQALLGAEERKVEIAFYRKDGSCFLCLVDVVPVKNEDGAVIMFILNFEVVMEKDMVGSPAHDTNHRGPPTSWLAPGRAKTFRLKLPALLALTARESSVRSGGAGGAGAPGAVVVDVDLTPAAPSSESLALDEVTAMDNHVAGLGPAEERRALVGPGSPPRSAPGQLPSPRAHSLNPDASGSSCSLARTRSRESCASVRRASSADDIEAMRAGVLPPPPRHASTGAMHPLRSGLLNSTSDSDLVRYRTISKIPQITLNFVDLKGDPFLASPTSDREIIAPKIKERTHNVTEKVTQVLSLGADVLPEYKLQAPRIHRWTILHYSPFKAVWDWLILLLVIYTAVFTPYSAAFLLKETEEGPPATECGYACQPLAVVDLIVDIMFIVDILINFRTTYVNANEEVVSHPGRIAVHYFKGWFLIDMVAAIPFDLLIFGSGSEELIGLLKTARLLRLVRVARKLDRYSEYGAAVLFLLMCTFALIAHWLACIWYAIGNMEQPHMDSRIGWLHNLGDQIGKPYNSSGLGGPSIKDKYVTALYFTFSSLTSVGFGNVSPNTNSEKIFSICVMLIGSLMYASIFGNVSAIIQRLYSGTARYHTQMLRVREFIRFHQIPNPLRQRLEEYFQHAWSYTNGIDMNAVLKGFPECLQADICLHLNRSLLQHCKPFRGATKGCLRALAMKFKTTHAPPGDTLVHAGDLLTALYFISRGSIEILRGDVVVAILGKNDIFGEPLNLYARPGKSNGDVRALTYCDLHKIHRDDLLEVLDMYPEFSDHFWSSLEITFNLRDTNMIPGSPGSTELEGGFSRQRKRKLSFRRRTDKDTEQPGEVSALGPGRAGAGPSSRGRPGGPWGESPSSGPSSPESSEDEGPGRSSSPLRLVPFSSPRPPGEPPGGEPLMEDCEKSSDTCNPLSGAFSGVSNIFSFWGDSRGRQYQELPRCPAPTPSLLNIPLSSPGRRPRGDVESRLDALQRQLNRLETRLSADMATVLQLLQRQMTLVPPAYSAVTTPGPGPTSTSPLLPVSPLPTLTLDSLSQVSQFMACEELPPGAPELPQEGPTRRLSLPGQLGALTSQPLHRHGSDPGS
#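 U2OS cells transduced with wild-type KCNH2 virus are loaded with FluxOr dye for 45 min, and thallium flux is measured in kinetic reads before and after stimulation buffer. Rate constants are normalized to DMSO controls.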
# KCNH2 3.1 inh: blocks the human KCNH2 3.1 channel isoform. activity change, % (tested at about 1.8 µM). U2OS KCNH2 3.1, thallium flux FluxOr; hits give low values. 340,000 compounds, 0.95% hits;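 active = maximum activity change below -70%; inconclusive = maximum activity change from -70% to -50%; inactive = maximum activity change above -50%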;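 also: thallium influx rate constant from kinetic fluorescence after stimulation buffer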
#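 Measured as rate of thallium-driven FluxOr signal in transduced U2OS cells carrying the 3.1 channel, read kinetically for 2 min upon stimulation; values are rate constants scaled to DMSO control wells.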
# An asterisk follows results filed as active; i = inactive; ? = inconclusive; . = no result given; [ ] = dose if it differs, or a comment. A selection: hits, their analogues and other compounds. The true share with any hit is near 1.2%. Unless noted, calls follow the shape of the dose curve; as a rule, active = well fitted curve in the direction sought with a large enough effect; inconclusive = small, poorly fitted or top-dose-only effect, or another doubt; inactive = no such curve, though single readings can be large; an effect the other way counts as inactive or inconclusive. % is scaled to controls: 0 for no effect and ±100 for the full control effect.
SMILES,RGS4 inhibitor,Pin1 inh,Tb PGK inh,GCN5L2 inh,KCNH2 WT inh,KCNH2 3.1 inh
COC(=O)Cn1ccc(N(C)C)c(C#N)c1=O,-15%,0%,-6%[11.5 µM],-2%,-1,8
COC(=O)C1=C(c2ccccc2)c2ccccc2S(=O)(=O)N1CC(=O)Nc1ccc(F)c(F)c1,-3%,9%,-2%,-11%,.,.
O=C(CNC(=O)c1ccccc1Cl)OCc1cc(=O)n2nc(C3CC3)sc2n1,-10%,1%,-6%,11%,.,.
O=c1c2ccccc2sn1-c1nccs1,-131%,3%,-5%,3.2µM*,5,-11
COc1ccc(CNC(=O)C2CCCN(C(=O)N3CCOc4ccccc43)C2)cc1 (configuration not stated),9%,-1%,9%,-1%,.,.
COc1ccc(CCN(C)C2CCCN(S(=O)(=O)c3ccc(C)cc3)C2)cc1OC (configuration not stated),-18%,-2%,-5%,4%,-31,-83*
O=C(CSc1nnc(SCc2ccccc2)s1)NNC(=S)Nc1ccccc1,-34%,6%,-2%,?,-85*,-1
O=C1c2ccccc2C(=O)N1CCSC(=S)N1CCOCC1,-5%,-3%,.,-6%,-11,15
COc1ccccc1[C@@H]1C(c2ccccc2)=NN(c2ccc(Br)cc2)[C@H]1C(=O)N1CCOC1=O,-6%,23%,-14%,-17%,-2,-40
O=C(NCc1ccc(Cl)cc1)c1cccc(NC2=NC3CS(=O)(=O)CC3S2)c1 (configuration not stated),-28%,0%,11%,28µM*,-3,0
COc1cc(C(=O)Nc2cc3c(cc2C)n(C)c(=O)c(=O)n3C)cc(OC)c1OC,-3%,5%,-2%,-3%,.,.
Cc1ccc2cc(CN(C)S(C)(=O)=O)c(=O)[nH]c2c1,28%,0%,-1%,-4%,-2,3
CCCCC(=O)NC(c1ccccc1)c1ccc2cccnc2c1O (configuration not stated),-26%[56.9 µM],2%,-5%,-3%,0,-3
Nc1c(S(=O)(=O)O)cc(Nc2ccc(Cl)cc2)c2c1C(=O)c1ccccc1C2=O,.,.,.,28µM*,.,.
COc1cccc(Nc2nc(CN3CCOCC3)nc3sc4c(c23)CCCC4)c1,-14%,3%,7%,-2%,-134*,-6
Cc1ccc(-c2nnn(CC(=O)N(CC(=O)NC3CCCC3)c3ccc(F)cc3)n2)o1,-2%,?,9%,-6%,-74*,6
CC(CN1CCOCC1)OC(=O)c1ccc2c(c1)OCCO2 (configuration not stated),-17%,-4%,-6%,3%,-262*,20
O=c1oc2ccccc2cc1-c1nc2c(s1)CCCC2,-17%,14%,-6%,-23%,1,-87*
Cc1cc(OCc2cccc(Cl)c2)c(C)cc1CN1CCOCC1,-15%,-6%,-3%,-16%,8,-71*
O=C(CN1CCN(Cc2ccccc2)CC1)Nc1ccc(Br)cc1,14%,-3%,.,-14%,-33,-84*
Cc1ccc(S(=O)(=O)Nc2ccccc2CNc2ncc(Br)cc2Br)cc1,-1%,14%,2%,?,-1,-94*
COC(=O)c1ccc(CSc2nnc(-c3ccncc3)n2Cc2ccccc2)o1,9%[11.4 µM],11%,-3%,-4%,-199*,-173*
COC(=O)C(C)Sc1nnc2cc(C)c3cc(C)cc(C)c3n12 (configuration not stated),22%,1%,i,-2%,.,.
Cc1cccc(C)c1Nc1nnc(SCc2cn3cccc(C)c3n2)s1,11%,6%,.,-6%,.,-179*
CCOC(=O)c1ccc(NC(=O)c2cc3cc(C)ccc3n2C)cc1,-1%,-1%,7%,-1%,.,.
SMILES,RGS4 inhibitor,Pin1 inh,Tb PGK inh,GCN5L2 inh,KCNH2 WT inh,KCNH2 3.1 inh
CCN1CCN(P2(=O)C=C(c3ccccc3)OC(c3ccccc3)=C2)CC1,-1%,0%,-7%[11.5 µM],2%,-123*,-90*
CCOC(=O)C1(CCOc2ccccc2)CCN(Cc2ccc(NC(C)=O)cc2)CC1,13%,-3%,-2%,1%,2,?
CCc1cccc(NC(=O)Cn2c(-c3ccc(F)cc3)cc(C(C)=O)c2C)c1,-10%,0%,-4%,4%,.,.
Cc1cccc(C)c1NC(=S)N(Cc1cccs1)C1CCCC1,1%,-1%,2%,3%,-4,?
Cc1c(C(=O)N2CCN(c3ccccc3)CC2)sc2ncnc(N3CCN(c4ccccn4)CC3)c12,-6%,1%,i,-3%,2,-12
CN1CCc2c(c3ccccc3n2C)C1,18%,-9%,7%,?,-1,8
COc1ccc(Nc2ncnc3c2cnn3C)c(OC)c1,3%,-1%,-1%,-7%,.,.
Cc1ccc(CN2CCN(Cc3cc(=O)c4ccccc4[nH]3)CC2CCO)o1 (configuration not stated),5%,4%,0%,-4%,-118*,-2
Cc1ccc(C(=O)NC2CCCCC2)cc1S(=O)(=O)N1CCCC1,-9%,4%,i,20%,8,8
CC(=O)N/C(=C\c1cccc([N+](=O)[O-])c1)C(=O)NC1CCCCC1,18%,-5%,-5%,-3%,-6,?
Cn1c(N)c(C(=O)c2cc(-c3ccccn3)nc3ccccc23)c(=O)[nH]c1=O,9%[11.4 µM],1%,i,-8%,-101*,0
CC1C(=O)CC(c2ccc([N+](=O)[O-])cc2)NC1c1ccc([N+](=O)[O-])cc1 (configuration not stated),0%,7%,-1%,-6%,-22,-71*
CCN(C(=O)Cn1cnc2c1c(=O)n(C)c(=O)n2C)c1ccccc1C,19%,27%,6%,-6%,.,.
CC(C)C[C@H](NC(=O)[C@H](CC(C)C)NC(=O)[C@@H](Cc1c[nH]c2ccccc12)NC(=O)[C@H](Cc1ccccc1)NC(=O)[C@@H](Cc1c[nH]c2ccccc12)NC(=O)[C@H](CCC(N)=O)NC(=O)[C@H](CCC(N)=O)NC(=O)[C@@H]1CCCN1C(=O)[C@H](CCCCN)NC(=O)[C@@H]1CCCN1C(=O)[C@@H](CCCNC(=N)N)NC(=O)[C@@H]1CCCN1C(=O)CNC(=O)[C@H](CC(C)C)NC(=O)[C@H](CC(C)C)NC(=O)[C@H](Cc1ccc(O)cc1)NC(=O)CNC(=O)[C@H](C)NC(=O)[C@H](CO)NC(=O)[C@H](CC(N)=O)NC(=O)[C@H](CC(C)C)NC(=O)[C@@H](NC(=O)[C@H](Cc1c[nH]c2ccccc12)NC(=O)CN)[C@@H](C)O)C(N)=O,.,.,.,1%,.,.
